33 compounds from ChEMBL document CHEMBL1961873, “Compounds: GSK PKIS; Assays: Nanosyn kinase panel” (2012) can be followed below.

For one test, the target named is BDNF/NT-3 growth factors receptor (Homo sapiens) (UniProt Q16620). To be noted: at 1 µM.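 Note: values are the mean percent inhibition of TRKB kinase.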
Chain of BDNF/NT-3 growth factors receptor (Homo sapiens) (Q16620 32-822 limits assumed): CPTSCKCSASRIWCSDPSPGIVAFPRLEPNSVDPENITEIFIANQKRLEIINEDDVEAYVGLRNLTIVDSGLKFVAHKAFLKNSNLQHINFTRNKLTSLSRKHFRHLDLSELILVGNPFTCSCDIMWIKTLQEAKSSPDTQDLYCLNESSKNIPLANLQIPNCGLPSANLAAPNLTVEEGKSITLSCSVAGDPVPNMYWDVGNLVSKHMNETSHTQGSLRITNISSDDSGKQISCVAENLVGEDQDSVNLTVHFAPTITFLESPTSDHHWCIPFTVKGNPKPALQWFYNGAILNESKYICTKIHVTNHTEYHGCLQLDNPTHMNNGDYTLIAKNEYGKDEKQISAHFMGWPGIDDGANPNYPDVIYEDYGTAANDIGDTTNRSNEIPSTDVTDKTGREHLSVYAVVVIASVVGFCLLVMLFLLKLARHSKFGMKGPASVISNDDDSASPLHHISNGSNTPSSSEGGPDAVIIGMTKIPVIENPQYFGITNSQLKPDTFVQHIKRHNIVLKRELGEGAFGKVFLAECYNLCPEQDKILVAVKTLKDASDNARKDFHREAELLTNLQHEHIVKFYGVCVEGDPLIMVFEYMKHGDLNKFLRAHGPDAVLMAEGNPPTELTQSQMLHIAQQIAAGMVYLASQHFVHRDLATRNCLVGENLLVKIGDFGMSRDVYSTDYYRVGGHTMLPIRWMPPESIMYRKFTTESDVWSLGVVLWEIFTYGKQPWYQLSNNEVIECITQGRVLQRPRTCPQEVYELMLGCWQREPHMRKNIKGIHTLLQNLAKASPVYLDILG
Regarding `CS(=O)(=O)CCNCc1ccc(-c2ccc3ncnc(Nc4ccc(OCc5cccc(F)c5)c(C(F)(F)F)c4)c3c2)o1`, the inhibition is 2.72%.

With `Fc1cccc(COc2ccc(Nc3ncnc4sc(-c5cccs5)cc34)cc2Cl)c1`, the inhibition came to 1.29%.

`CC1=C(C(=O)Nc2ccc3[nH]ncc3c2)C(c2ccc3ccccc3c2)CC(=O)N1` (stereo unspecified): the inhibition was 4.38%.

Consider `CS(=O)(=O)CCNCc1ccc(-c2ccc3ncnc(Nc4ccc(OCc5ccccc5)c(Cl)c4)c3c2)o1`, for which the inhibition worked out at 2.87%.

Regarding `Cc1cc(O)cc(C)c1/C=C/c1cncc(-c2nn[nH]n2)c1`, the inhibition stood at 3.06%.

On to `O=C1Nc2ccc(C(=O)c3ccco3)cc2C1=Cc1cc(Cl)c(O)c(Cl)c1`, for which the inhibition is 29.1%.

As for `COc1cc(C)c(NC(=O)CN(C)C)cc1Nc1nc(Nc2cccc(F)c2C(N)=O)c2cc[nH]c2n1`, the inhibition was 1.27%.

With `NC(=O)c1ccc(-c2nc(-c3ccccn3)c(-c3ccc4c(c3)OCO4)[nH]2)cc1`, the inhibition is 0.41%.

With `CCn1c(-c2nonc2N)nc2cnc(Oc3cccc(NC(=O)c4ccc(OCCN5CCOCC5)cc4)c3)cc21`, the inhibition turned out to be 0.84%.

For the compound `COc1cc2ncn(-c3cc(O[C@H](C)c4ccccc4Cl)c(C(N)=O)s3)c2cc1OC`, the inhibition amounted to 43.3%.

Consider `Cc1ccc(C(=O)NC2CCCCC2)cc1-c1ccc(C(=O)NCC2CC2)cc1`, for which the inhibition is -0.15%.

On to `CCn1c(-c2nonc2N)nc2c(C#CC(C)(C)O)nc(CN3CCCC3)cc21`, for which the inhibition was -0.47%.

Consider `Cc1nn(C)c2cc(N(C)c3ccnc(Nc4cccc(S(N)(=O)=O)c4)n3)ccc12`, for which the inhibition worked out at 11.7%.

Turning to `COc1cc2ncn(-c3cc(OCc4ccccc4Cl)c(C(N)=O)s3)c2cc1OC`, the inhibition came out at 13.7%.

Consider `COc1ccc2cc(-c3c(-c4ccncc4)nc(-c4ccc([S+](C)[O-])cc4)n3C)ccc2c1` (stereo unspecified), for which the inhibition stood at 1.15%.

In the case of `COc1ccc(-c2ccncc2)cc1C(N)=O`, the inhibition was 3.6%.

Take `CCc1cccc(NC(=O)Nc2ccc(Oc3ccc4nc(NC(=O)OC)[nH]c4c3)cc2)c1`: the inhibition was determined as 30.7%.

Turning to `O=C1NC(=O)C(c2ccc(Cl)cc2)=C1Nc1ccc(Cl)c(C(=O)O)c1`, the inhibition was found to be 0.65%.

In the case of `CCn1c(-c2nonc2N)nc2cncc(C(=O)N3CCNCC3)c21`, the inhibition was 4.35%.

As for `CN(C)c1cc2c(Nc3ccc4nc(Cc5ccccc5)[nH]c4c3)ncnc2cn1`, the inhibition stood at 2.87%.

For the compound `Nc1nc(-c2ccc3c(c2)C(=Cc2cc(Br)c(O)c(Br)c2)C(=O)N3)cs1`, the inhibition was 9.18%.

For the compound `Nc1nc(-c2ccccn2)c(-c2ccc3ncccc3n2)s1`, the inhibition stood at 2.56%.

Take `Nc1ncnc2occ(-c3ccc(NC(=O)Nc4cc(C(F)(F)F)cc(C(F)(F)F)c4)cc3)c12`: the inhibition was 86.4%.

In the case of `NS(=O)(=O)c1cccc(-c2ccc3c(NC(=O)C4CC4)n[nH]c3c2)c1`, the inhibition is 2.04%.

Turning to `CCN1CCC(CC(=O)Nc2n[nH]c3nc(-c4cccs4)c(Br)cc23)CC1`, the inhibition is -1.99%.

With `Cc1cccc(-c2n[nH]cc2-c2ccc3ncccc3n2)n1`, the inhibition came to 0.79%.

Consider `COC(=O)Nc1nc2cc(Oc3cccc(NC(=O)Nc4cc(C(F)(F)F)ccc4F)c3)ccc2[nH]1`, for which the inhibition amounted to 2.43%.

As to `CNC(=O)c1cncc(/C=C/c2c(Cl)cccc2Cl)c1`, the inhibition stood at 4.39%.

On to `Cc1nnc(-c2ccc(C)c(-c3ccc(C(=O)Nc4cccc(C#N)c4)cc3)c2)o1`, for which the inhibition is 3.51%.

`CC(=O)Nc1cccc(C#Cc2cncnc2Nc2ccc(OCc3cccc(F)c3)c(Cl)c2)n1`: the inhibition was 0.05%.

For the compound `O=C1NC(=O)C(c2cccc(Cl)c2)=C1Nc1ccc(O)c(Cl)c1`, the inhibition is 0.31%.

As to `CC(C)=Cc1cccc2c1/C(=N/Nc1ccc(S(N)(=O)=O)cc1)C(=O)N2`, the inhibition was 75.3%.

`COc1cc2ncn(-c3cc(OCc4ccccc4C(F)(F)F)c(C(N)=O)s3)c2cc1OC`: the inhibition is 10.2%.

For a further test, the target named is NT-3 growth factor receptor (Homo sapiens) (UniProt Q16288). The note with it: at 0.1 µM.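 Note: mean percent inhibition of TRKC, reported within the GSK PKIS dataset.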
Chain of NT-3 growth factor receptor (Homo sapiens) (Q16288 32-839 limits assumed): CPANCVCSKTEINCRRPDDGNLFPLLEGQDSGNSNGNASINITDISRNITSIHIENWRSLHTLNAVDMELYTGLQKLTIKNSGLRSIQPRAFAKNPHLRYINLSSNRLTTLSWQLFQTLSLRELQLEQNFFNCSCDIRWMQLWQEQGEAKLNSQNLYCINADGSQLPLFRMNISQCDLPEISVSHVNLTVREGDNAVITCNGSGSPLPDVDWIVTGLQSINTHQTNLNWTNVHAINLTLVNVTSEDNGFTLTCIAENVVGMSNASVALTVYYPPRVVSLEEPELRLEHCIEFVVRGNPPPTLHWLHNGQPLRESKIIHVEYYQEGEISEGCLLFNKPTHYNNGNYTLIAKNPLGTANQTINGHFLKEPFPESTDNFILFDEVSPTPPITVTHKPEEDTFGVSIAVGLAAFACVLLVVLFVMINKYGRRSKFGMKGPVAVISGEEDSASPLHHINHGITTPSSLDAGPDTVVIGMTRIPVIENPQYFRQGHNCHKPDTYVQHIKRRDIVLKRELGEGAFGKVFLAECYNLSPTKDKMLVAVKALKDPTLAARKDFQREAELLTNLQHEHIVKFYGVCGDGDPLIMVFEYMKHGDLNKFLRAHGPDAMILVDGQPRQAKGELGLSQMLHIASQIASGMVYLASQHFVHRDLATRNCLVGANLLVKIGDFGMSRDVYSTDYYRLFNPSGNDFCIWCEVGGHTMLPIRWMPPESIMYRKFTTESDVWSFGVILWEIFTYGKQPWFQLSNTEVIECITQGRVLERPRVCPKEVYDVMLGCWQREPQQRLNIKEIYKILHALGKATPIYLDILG
Turning to `CS(=O)(=O)CCNCc1ccc(-c2ccc3ncnc(Nc4ccc(OCc5cccc(F)c5)c(C(F)(F)F)c4)c3c2)o1`, the inhibition worked out at 2.59%.

On to `Fc1cccc(COc2ccc(Nc3ncnc4sc(-c5cccs5)cc34)cc2Cl)c1`, for which the inhibition came out at 1.21%.

For the compound `CC1=C(C(=O)Nc2ccc3[nH]ncc3c2)C(c2ccc3ccccc3c2)CC(=O)N1` (stereo unspecified), the inhibition was determined as 5.87%.

Take `CS(=O)(=O)CCNCc1ccc(-c2ccc3ncnc(Nc4ccc(OCc5ccccc5)c(Cl)c4)c3c2)o1`: the inhibition came to 1.98%.

As for `Cc1cc(O)cc(C)c1/C=C/c1cncc(-c2nn[nH]n2)c1`, the inhibition was determined as 3.61%.

For the compound `O=C1Nc2ccc(C(=O)c3ccco3)cc2C1=Cc1cc(Cl)c(O)c(Cl)c1`, the inhibition turned out to be 9.19%.

With `COc1cc(C)c(NC(=O)CN(C)C)cc1Nc1nc(Nc2cccc(F)c2C(N)=O)c2cc[nH]c2n1`, the inhibition turned out to be 2.83%.

Consider `NC(=O)c1ccc(-c2nc(-c3ccccn3)c(-c3ccc4c(c3)OCO4)[nH]2)cc1`, for which the inhibition was 0.44%.

For `CCn1c(-c2nonc2N)nc2cnc(Oc3cccc(NC(=O)c4ccc(OCCN5CCOCC5)cc4)c3)cc21`, the inhibition is 2.85%.

Regarding `COc1cc2ncn(-c3cc(O[C@H](C)c4ccccc4Cl)c(C(N)=O)s3)c2cc1OC`, the inhibition was 16.1%.

In the case of `Cc1ccc(C(=O)NC2CCCCC2)cc1-c1ccc(C(=O)NCC2CC2)cc1`, the inhibition stood at 0.18%.

For `CCn1c(-c2nonc2N)nc2c(C#CC(C)(C)O)nc(CN3CCCC3)cc21`, the inhibition was -1.68%.

For the compound `Cc1nn(C)c2cc(N(C)c3ccnc(Nc4cccc(S(N)(=O)=O)c4)n3)ccc12`, the inhibition came to 2.83%.

With `COc1cc2ncn(-c3cc(OCc4ccccc4Cl)c(C(N)=O)s3)c2cc1OC`, the inhibition came out at 3.13%.

For the compound `COc1ccc2cc(-c3c(-c4ccncc4)nc(-c4ccc([S+](C)[O-])cc4)n3C)ccc2c1` (stereo unspecified), the inhibition turned out to be 0.11%.

On to `COc1ccc(-c2ccncc2)cc1C(N)=O`, for which the inhibition is 4.78%.

For `CCc1cccc(NC(=O)Nc2ccc(Oc3ccc4nc(NC(=O)OC)[nH]c4c3)cc2)c1`, the inhibition worked out at 20.4%.

Take `O=C1NC(=O)C(c2ccc(Cl)cc2)=C1Nc1ccc(Cl)c(C(=O)O)c1`: the inhibition was -1.8%.

For the compound `CCn1c(-c2nonc2N)nc2cncc(C(=O)N3CCNCC3)c21`, the inhibition turned out to be 3.96%.

`CN(C)c1cc2c(Nc3ccc4nc(Cc5ccccc5)[nH]c4c3)ncnc2cn1`: the inhibition worked out at 3.93%.

As to `Nc1nc(-c2ccc3c(c2)C(=Cc2cc(Br)c(O)c(Br)c2)C(=O)N3)cs1`, the inhibition was 2.62%.

Turning to `Nc1nc(-c2ccccn2)c(-c2ccc3ncccc3n2)s1`, the inhibition turned out to be 1.67%.

As to `Nc1ncnc2occ(-c3ccc(NC(=O)Nc4cc(C(F)(F)F)cc(C(F)(F)F)c4)cc3)c12`, the inhibition amounted to 39%.

For the compound `NS(=O)(=O)c1cccc(-c2ccc3c(NC(=O)C4CC4)n[nH]c3c2)c1`, the inhibition stood at 0.11%.

Take `CCN1CCC(CC(=O)Nc2n[nH]c3nc(-c4cccs4)c(Br)cc23)CC1`: the inhibition is -0.62%.

Consider `Cc1cccc(-c2n[nH]cc2-c2ccc3ncccc3n2)n1`, for which the inhibition is 0.22%.

On to `COC(=O)Nc1nc2cc(Oc3cccc(NC(=O)Nc4cc(C(F)(F)F)ccc4F)c3)ccc2[nH]1`, for which the inhibition was -0.83%.

On to `CNC(=O)c1cncc(/C=C/c2c(Cl)cccc2Cl)c1`, for which the inhibition was determined as 2.24%.

As for `Cc1nnc(-c2ccc(C)c(-c3ccc(C(=O)Nc4cccc(C#N)c4)cc3)c2)o1`, the inhibition is -0.42%.

For `CC(=O)Nc1cccc(C#Cc2cncnc2Nc2ccc(OCc3cccc(F)c3)c(Cl)c2)n1`, the inhibition was -0.41%.

`O=C1NC(=O)C(c2cccc(Cl)c2)=C1Nc1ccc(O)c(Cl)c1`: the inhibition is -0.33%.

Turning to `CC(C)=Cc1cccc2c1/C(=N/Nc1ccc(S(N)(=O)=O)cc1)C(=O)N2`, the inhibition turned out to be 23.6%.

Take `COc1cc2ncn(-c3cc(OCc4ccccc4C(F)(F)F)c(C(N)=O)s3)c2cc1OC`: the inhibition is 5.07%.
